In PubChem BioAssay AID2252 (Southern Research Specialized Biocontainment Screening …, 2010):
About 1,500 (65%) of roughly 2,300 compounds were called active. The set was probably picked from earlier hits. Only a sample is shown. A number with no mark means an inactive call. No rule for the calls is given here.

test: PubChem AID 2252; conditions: THP-1 viability, CellTiter-Glo luminescence, 72 h; min viability: minimum viability across concentrations, active compounds read low, concentration not given here; series mostly up to 50 µM; viability: at the top concentration;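 also: 100% = mean of untreated cell control wells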

In order of rising “viability” value:
1. COc1ccc(-c2nc3ccc(C(=O)NCC(OC)OC)cc3nc2-c2ccc(OC)cc2)cc1  81.2%
2. O=C(Nc1nccs1)c1ccc(Cl)cc1[N+](=O)[O-]  82.4%
3. CN1CCCN(S(=O)(=O)c2ccc3ccccc3c2)CC1  82.4%
4. COc1c2ccccc2nc2ccccc12  83.5%
5. O=C(O)C1CCCCC1C(=O)NCCc1ccncc1 (stereo not given)  83.8%
6. COCCn1nnnc1C(c1cccc(OC)c1OC)N1CCN(C2CCCCC2)CC1 (stereo not given)  84%
7. COc1ccc(-c2nnn(-c3ccc(Cl)cc3Cl)c2N)cc1  84%
8. Cc1ccn2cc(-c3ccc4c(c3)NC(=O)CO4)nc2c1  84.1%
9. Cn1c(-c2ccc(CN3CCCCC3)o2)nc2ccccc21  84.1%
10. Cc1ccc(NC(=O)c2cc(NC(=O)CCCC(=O)O)ccc2Cl)cc1Cl  84.2%
11. Cc1ccc(/C=N/NC(=O)Cc2cccn2C)cc1  84.8%
12. Cn1cc(S(=O)(=O)NCC2CCCO2)c(=O)n(C)c1=O (stereo not given)  84.8%
13. CCOC(=O)c1cccc(NC(=O)c2cccs2)c1  85.5%
14. O=C(NC(CO)C(O)c1ccc([N+](=O)[O-])cc1)C(Cl)Cl (stereo not given)  85.8%
15. N#Cc1nc(Cc2cccc3ccccc23)oc1NCCCN1CCOCC1  85.9%
16. CSc1nc2ccc(Cl)cc2[nH]1  86%
17. O=C(N/N=C/c1ccc(-c2ccc(Br)cc2)o1)c1ccc2c(c1)OCO2  86%
18. CCc1nc(C)ccc1OCC(=O)NCCCN(C)C  86.1%
19. CCn1cc(C(=O)O)c(=O)c2cc(F)c(N3CCN(C(=S)NC(=O)c4ccc(Br)cc4)CC3)cc21  86.4%
20. CCn1nnnc1NCc1cccc(Cl)c1  86.5%
21. CSC(=Nc1ccc(Cl)cc1)N[n+]1ccccc1  86.7%
22. COCCNC(=O)c1cccc(OC2CCN(Cc3ccccc3C)CC2)c1  87.3%
23. O=Cc1ccc(O)cc1O  88.5%
24. CC(Sc1nc2ccccc2o1)C(=O)O (stereo not given)  88.5%
25. CN(C)C(=O)CSc1nnc(Cc2ccc([N+](=O)[O-])cc2)o1  88.6%
26. CCn1cc(C(=O)NCCO)c(=O)c2cc(F)c(N3CCN(C)CC3)cc21  88.8%
27. Cc1ccc(-n2ncc3c(=O)[nH]cnc32)c(C)c1  88.9%
28. O=c1[nH]cc(N=Cc2cc([N+](=O)[O-])ccc2O)c(=O)[nH]1  90.4%
29. O=C(CCCOc1ccc(Cl)cc1Cl)NNC(=O)C1CCC1  91.4%
30. CC(=O)Nc1ccc(S(=O)(=O)Nc2nc3ccccc3nc2Nc2cccc(S(N)(=O)=O)c2)cc1  92%
31. O=C(Cc1ccccc1)NCC(=O)Nc1cccc(Cl)c1  92.3%
32. O=C(O)c1cn(-c2ccc(F)cc2)c2cc(Cl)c(F)cc2c1=O  92.6%
33. Cc1ccc(C(=O)N/N=C\c2sccc2C)cn1  93.3%
34. NS(=O)(=O)OCCCc1ccc(C(F)(F)F)cc1  94%
35. CN1C(=O)NC(c2cccc(O)c2)C(C(=O)c2cccs2)C1(O)C(F)(F)F (stereo not given)  94.4%
36. CC(C)CC(=O)N1CCN(C(=O)CCC2CCCC2)CC1  94.8%
37. Cc1cc(C)c(S(=O)(=O)Nc2ccccc2C(=O)OCC(=O)NCc2ccccc2)c(C)c1  95.1%
38. Cc1cc(C)cc(CSc2nnc(C)c(=O)[nH]2)c1  95.4%
39. Cc1ccc2c(c1)C1CN(C)CCC1N2C(=O)COc1ccccc1F (stereo not given)  96%
40. CCCCN1/C(=C/c2cccc[n+]2C)Sc2cc(NC(C)=O)ccc21  96.2%
41. Cc1cccc(N2C(=O)CS/C2=N\NC(=O)c2ccc(Br)cc2)c1C  98%
42. CN(C)CCCOC(=O)c1sc2ccccc2c1Cl  98.1%
43. COc1cccc(NC(=O)CSc2nncn2-c2ccccn2)c1  99.8%
44. O=C(NCc1cccnc1)C1c2ccccc2C(=O)N1Cc1ccccc1 (stereo not given)  100%
45. CCCCN(C)C(=O)c1ccc(S(=O)(=O)N2CCOCC2)cc1  100%
46. Cc1cc(C)c2c(N)c(C(=O)c3ccc(Cl)c(Cl)c3)sc2n1  100%
47. O=C(NCC1CCCO1)c1cc2ccccc2oc1=O (stereo not given)  100%
48. O=C(CN(C(=O)CNS(=O)(=O)c1ccccc1)C1CCCC1)NCc1ccco1  101%
49. CC(=O)c1ccc(NC(=O)CN2CCCCCC2)cc1  102%
50. O=C(NCc1ccccc1)N[C@@H](Cc1c[nH]c2ccccc12)C(=O)O  103%
51. O=C(NC1CC1)C1CCN(C2CCN(C(=O)Cc3ccc(F)cc3)CC2)CC1  103%
52. N#CCC(=O)N/N=C/c1ccccc1Cl  105%
53. Cc1cc(N2CCCCC2)c(F)cc1[N+](=O)[O-]  106%

In order of rising “viability” value:
1. CN1C2=CC=CC=CC2=[N+](C)C12C=CC(=[N+]([O-])[O-])C=C2[N+](=O)[O-] (stereo not given)  80.8% [at 25 µM]
2. CCC(C)NC(=O)c1cn(CC)c2cc(N3CCN(C)CC3)c(F)cc2c1=O (stereo not given)  108% [at 25 µM]
